# Data published in PubChem BioAssay (EPA / NIEHS).
# Calls of active or inactive are those of the source. Rule for the calls: active = hit-call score of the fitted dose curve at least 0.9, where 1 is the maximum; inactive = score below 0.9.
# What was measured:
# [1] = APR_HepG2_NuclearSize_72hr: Apredica 72-hour HepG2 Assay for Nuclear Size (AID 2282925); settings: high-content imaging, actives raise or lower the signal
# Method in brief: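 HepG2; cpd 0.39–200 uM, 10 conc, duplicate; 72 h; DMSO 0.5% v/v; fix 3.7% formaldehyde 30 min RT; Triton permeabilization; Hoechst 2 ug/mL; HCS imaging 20x; nuclear diameter; gain/loss fit vs DMSO.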
# [2] = ATG_CRE_CIS: Attagene CIS-FACTORIAL HepG2 Assay for human cAMP Responsive Element (CRE) binding protein 3 (AID 2282926); settings: HepG2 CRE cis-reporter, Attagene multiplexed mRNA; actives raise or lower the signal
# Method in brief: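 HepG2 cells transiently transfected with a multiplexed reporter library (CRE-driven unit among them) were dosed for 24 h. Reporter mRNA was quantified by RT-PCR, fluorescent labelling, HpaI digestion and capillary electrophoresis, with bidirectional fitting against DMSO baseline.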
# [3] = molecular target: CCAAT/enhancer-binding protein beta (Homo sapiens) (UniProt P17676); test: ATG_C_EBP_CIS: Attagene CIS-FACTORIAL HepG2 Assay for human CCAAT/Enhancer Binding Protein (C/EBP) beta (AID 2282927); settings: HepG2 Attagene cis-factorial transcription factor reporter; actives raise or lower the signal
# CCAAT/enhancer-binding protein beta (Homo sapiens), sequence (P17676 whole entry, looked up): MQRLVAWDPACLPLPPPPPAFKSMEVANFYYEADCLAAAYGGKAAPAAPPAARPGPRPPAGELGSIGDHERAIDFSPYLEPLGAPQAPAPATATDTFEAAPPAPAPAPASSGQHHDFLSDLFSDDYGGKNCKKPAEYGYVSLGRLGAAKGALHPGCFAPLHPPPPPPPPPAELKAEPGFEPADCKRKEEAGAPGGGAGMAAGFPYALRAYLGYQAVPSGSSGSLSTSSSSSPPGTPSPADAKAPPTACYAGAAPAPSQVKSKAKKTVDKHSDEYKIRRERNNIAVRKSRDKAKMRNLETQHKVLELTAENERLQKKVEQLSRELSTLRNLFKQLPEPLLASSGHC
# Method in brief: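 Endogenous transcription factor activity in human liver HepG2 cells is inferred from induction of a CEBPB-linked reporter mRNA. Exposure lasts 24 h; activity is fitted in both directions relative to DMSO.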
# [4] = ATG_CMV_CIS: Attagene CIS-FACTORIAL HepG2 Assay for human CMV (Internal Marker) (AID 2282928); settings: HepG2 CMV promoter reporter, transcription factor profiling; actives raise or lower the signal;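 note: endpoint acts as a background internal control marker rather than a target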
# Method in brief: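 After transient transfection of HepG2 with reporter transcription units driven by cis-regulatory promoters, cells receive test chemical for 24 h. Labeled reporter amplicons, digested with HpaI, are sized and quantified by capillary electrophoresis against DMSO.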
# [5] = ATG_DR4_LXR_CIS: Attagene CIS-FACTORIAL HepG2 Assay for human Liver X Receptor (LXR), DR4 submotif (AID 2282929); settings: HepG2 Attagene DR4 cis-reporter, mRNA transcription; actives raise or lower the signal
# Method in brief: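 HepG2, transient MRTU transfection, cis-element (DR4) promoter; 24 h compound exposure; total RNA → oligo(dT) RT → PCR → 6-FAM primer extension → HpaI cut → CE. Gain/loss vs DMSO, bidirectional fit.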
# [6] = molecular target: Aryl hydrocarbon receptor (Homo sapiens) (UniProt P35869); test: ATG_Ahr_CIS: Attagene CIS-FACTORIAL HepG2 Assay for human Aryl Hydrocarbon Receptor (Ahr) (AID 2282930); settings: HepG2 AhR cis-factorial reporter transcription; actives raise or lower the signal
# Aryl hydrocarbon receptor (Homo sapiens), sequence (P35869 whole entry, looked up): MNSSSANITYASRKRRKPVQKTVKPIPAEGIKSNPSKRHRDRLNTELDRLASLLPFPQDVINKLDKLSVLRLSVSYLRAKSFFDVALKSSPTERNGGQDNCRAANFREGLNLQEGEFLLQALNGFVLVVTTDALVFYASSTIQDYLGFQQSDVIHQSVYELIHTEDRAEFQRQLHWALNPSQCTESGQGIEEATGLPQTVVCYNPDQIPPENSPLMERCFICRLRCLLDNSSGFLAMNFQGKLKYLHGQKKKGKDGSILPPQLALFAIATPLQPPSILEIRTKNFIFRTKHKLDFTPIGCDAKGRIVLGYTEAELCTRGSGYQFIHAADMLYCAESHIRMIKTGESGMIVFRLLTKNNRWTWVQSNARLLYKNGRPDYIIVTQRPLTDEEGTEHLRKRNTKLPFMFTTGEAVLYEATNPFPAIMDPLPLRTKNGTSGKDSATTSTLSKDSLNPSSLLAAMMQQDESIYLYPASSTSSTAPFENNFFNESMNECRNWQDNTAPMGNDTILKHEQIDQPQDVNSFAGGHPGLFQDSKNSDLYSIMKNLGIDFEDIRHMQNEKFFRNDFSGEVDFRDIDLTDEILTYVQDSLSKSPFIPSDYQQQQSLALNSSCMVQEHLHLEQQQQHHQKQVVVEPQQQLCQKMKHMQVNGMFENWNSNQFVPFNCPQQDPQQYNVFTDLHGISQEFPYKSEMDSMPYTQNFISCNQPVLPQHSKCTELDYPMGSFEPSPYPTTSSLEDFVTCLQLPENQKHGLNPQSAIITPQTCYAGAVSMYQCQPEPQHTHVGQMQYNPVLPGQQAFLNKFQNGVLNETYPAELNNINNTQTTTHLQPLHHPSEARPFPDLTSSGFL
# Method in brief: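 Transient MRTU transfection of HepG2 → 24 h compound exposure → total RNA, oligo(dT) RT → PCR, 6-FAM extension, HpaI cut → CE fluorescence. DMSO = baseline; bidirectional curve fit.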
# [7] = ATG_AP_2_CIS: Attagene CIS-FACTORIAL HepG2 Assay for human Activator Protein 2 (AP-2) (AID 2282932); settings: HepG2 AP-2 cis-reporter, Attagene transcription factor profiling; actives raise or lower the signal
# Method in brief: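 Step one: transient transfection of HepG2 with reporter transcription units. Step two: 24 h chemical exposure. Step three: RNA extraction, RT-PCR, labelled fragment analysis by capillary electrophoresis; DMSO serves as baseline.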
# [8] = ATG_BRE_CIS: Attagene CIS-FACTORIAL HepG2 Assay for human Bone Morphogenetic Protein (BMP) Response Element (BRE) (AID 2282933); settings: HepG2 BMP response element reporter, Attagene transcription factor profiling; actives raise or lower the signal
# Method in brief: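 After a 24 h chemical treatment, transiently transfected HepG2 cells were lysed for RNA; reporter transcripts were quantified by fluorescent RT-PCR and capillary electrophoresis, normalised to DMSO.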
# [9] = molecular target: Transcription factor E2F1 (Homo sapiens) (UniProt Q01094); test: ATG_E2F_CIS: Attagene CIS-FACTORIAL HepG2 Assay for human E2F Transcription Factor 1 (AID 2282935); settings: HepG2 Attagene cis-reporter, E2F reporter RNA transcripts; actives raise or lower the signal
# Transcription factor E2F1 (Homo sapiens), sequence (Q01094 whole entry, looked up): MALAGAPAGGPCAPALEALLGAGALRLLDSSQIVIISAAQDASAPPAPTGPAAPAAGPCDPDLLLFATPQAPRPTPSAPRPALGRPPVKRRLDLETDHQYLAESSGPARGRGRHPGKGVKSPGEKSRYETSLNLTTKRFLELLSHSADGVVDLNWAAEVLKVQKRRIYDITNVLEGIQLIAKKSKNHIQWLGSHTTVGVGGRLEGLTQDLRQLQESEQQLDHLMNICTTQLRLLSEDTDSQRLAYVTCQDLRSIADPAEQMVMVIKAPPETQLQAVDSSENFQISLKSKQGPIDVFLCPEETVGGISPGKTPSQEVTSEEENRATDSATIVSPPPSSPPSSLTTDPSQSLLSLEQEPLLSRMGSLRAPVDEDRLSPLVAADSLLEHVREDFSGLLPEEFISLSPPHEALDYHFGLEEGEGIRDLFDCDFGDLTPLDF
# Method in brief: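 Total RNA from 24 h-treated, reporter-transfected HepG2 cells undergoes DNase I treatment, oligo(dT) reverse transcription, PCR and 6-FAM primer extension before capillary electrophoresis.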
# [10] = ATG_E_Box_CIS: Attagene CIS-FACTORIAL HepG2 Assay for human Enhancer Box (E-box) (AID 2282936); settings: HepG2 E-box cis-reporter transcription, actives raise or lower the signal
# Method in brief: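 DMSO served as negative control and baseline for bidirectional fitting. Human hepatoma HepG2 cells, transiently transfected with cis-reporter constructs, were dosed 24 h; reporter mRNA read by RT-PCR and capillary electrophoresis.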
# [11] = ATG_M_61_CIS: Attagene CIS-FACTORIAL HepG2 Assay for M61 Transcription Factor (Internal Marker) (AID 2282937); settings: HepG2 Attagene CIS-FACTORIAL M61 internal marker reporter; actives raise or lower the signal
# Method in brief: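 Human liver HepG2, transient MRTU transfection (cis promoter elements), 24 h compound. Total RNA → oligo(dT) RT → PCR → FAM label → HpaI → CE. Internal background marker; bidirectional fitting, DMSO = baseline.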
# [12] = ATG_EGR_CIS: Attagene CIS-FACTORIAL HepG2 Assay for human Early Growth Response 1 (EGR1) (AID 2282938); settings: HepG2 Attagene CIS-FACTORIAL EGR reporter mRNA; actives raise or lower the signal
# Method in brief: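 Transient transfection of human HepG2 with multiple cis-regulated reporter units, chemical exposure 24 h, total RNA isolated. Reverse transcription, PCR, fluorescent labelling and capillary electrophoresis quantify reporter transcripts; activity fitted bidirectionally against DMSO.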
# [13] = ATG_M_19_CIS: Attagene CIS-FACTORIAL HepG2 Assay for M19 Transcription Factor (Internal Marker) (AID 2282939); settings: HepG2 Attagene CIS-FACTORIAL M19 internal marker reporter; actives raise or lower the signal
# Method in brief: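 In this multiplexed cell assay, transiently transfected HepG2 reporter units report endogenous transcription-factor activity; after 24 hours of treatment, labelled reporter cDNA fragments are quantified by capillary electrophoresis and fitted bidirectionally against DMSO.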
# [14] = ATG_ERE_CIS: Attagene CIS-FACTORIAL HepG2 Assay for Estrogen Response Element (ERE) (AID 2282940); settings: HepG2 ERE cis-reporter, Attagene RNA transcript; actives raise or lower the signal
# Method in brief: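 Measuring endogenous transcription factor output, the assay doses transfected HepG2 cells for 24 hours and quantifies reporter transcripts by fluorescent RT-PCR and capillary electrophoresis, with DMSO as baseline.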
# [15] = ATG_Ets_CIS: Attagene CIS-FACTORIAL HepG2 Assay for human Erythroblast Transformation Specific (ETS) (AID 2282941); settings: HepG2 ETS cis-reporter transcription, actives raise or lower the signal
# Method in brief: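 Human HepG2 hepatoma cells were transiently transfected with promoter-driven reporter constructs and treated for 24 hours. Reporter transcripts were quantified by RT-PCR with fluorescent primer extension; bidirectional curve fitting used DMSO as reference.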
# [16] = molecular target: Hepatocyte nuclear factor 3-beta (Homo sapiens) (UniProt Q9Y261); test: ATG_FoxA2_CIS: Attagene CIS-FACTORIAL HepG2 Assay for human Forkhead box A2 (FOXA2) (AID 2282942); settings: HepG2 cis-reporter transcription factor activity, 24 h; actives raise or lower the signal
# Hepatocyte nuclear factor 3-beta (Homo sapiens), sequence (Q9Y261 whole entry, looked up): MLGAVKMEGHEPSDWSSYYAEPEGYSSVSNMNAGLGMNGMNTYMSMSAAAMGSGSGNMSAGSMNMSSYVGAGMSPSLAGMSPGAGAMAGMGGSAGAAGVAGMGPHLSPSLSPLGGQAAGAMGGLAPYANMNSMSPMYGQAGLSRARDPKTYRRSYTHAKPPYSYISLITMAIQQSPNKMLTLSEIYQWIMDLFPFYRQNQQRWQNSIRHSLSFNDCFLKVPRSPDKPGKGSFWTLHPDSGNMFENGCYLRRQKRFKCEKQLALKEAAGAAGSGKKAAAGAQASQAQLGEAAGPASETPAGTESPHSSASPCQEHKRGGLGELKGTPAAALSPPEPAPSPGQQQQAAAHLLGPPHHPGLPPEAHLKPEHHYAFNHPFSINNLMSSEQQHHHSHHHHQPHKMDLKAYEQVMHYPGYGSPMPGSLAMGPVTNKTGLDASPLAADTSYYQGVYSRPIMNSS
# Method in brief: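 Transient MRTU transfection of HepG2 liver cells; 24 h treatment; total RNA → oligo(dT) RT → PCR → FAM primer extension → HpaI cut → CE. Bidirectional fit vs DMSO.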
# [17] = ATG_FoxO_CIS: Attagene CIS-FACTORIAL HepG2 Assay for human Forkhead box O (FoxO) (AID 2282943); settings: HepG2 Attagene cis-reporter, FoxO element, mRNA; actives raise or lower the signal
# Method in brief: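 HepG2, transient MRTU transfection (cis element, endogenous TFs). Dose 24 h. TriZol RNA → oligo(dT) RT → PCR → 6-FAM primer extension → HpaI cut → CE. Gain/loss vs DMSO.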
# [18] = ATG_GATA_CIS: Attagene CIS-FACTORIAL HepG2 Assay for human GATA Binding Protein (AID 2282944); settings: HepG2 GATA cis-element reporter, Attagene multiplex mRNA; actives raise or lower the signal
# Method in brief: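 Measures endogenous transcription factor-driven reporter mRNA in HepG2 cells transiently carrying cis-regulated constructs. 24 h dosing; RNA via oligo(dT) reverse transcription, PCR, HpaI digestion, capillary electrophoresis; fitted relative to DMSO.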
smiles,measurement,setting,value
CC1(C)C(C(=O)OC(C#N)c2cccc(Oc3ccccc3)c2)C1(C)C (stereo not drawn),outcome,[1],inactive
same,outcome,[2],inactive
same,outcome,[3],inactive
same,outcome,[4],inactive
same,AC50,[5],14.3 µM (active)
same,outcome,[6],inactive
same,outcome,[7],inactive
same,outcome,[8],inactive
same,outcome,[9],inactive
same,outcome,[10],inactive
same,outcome,[11],inactive
same,outcome,[12],inactive
same,outcome,[13],inactive
same,outcome,[14],inactive
same,outcome,[15],inactive
same,outcome,[16],inactive
same,outcome,[17],inactive
same,outcome,[18],inactive
CNC(=O)Oc1cccc2ccccc12,outcome,[1],inactive
same,outcome,[2],inactive
same,outcome,[3],inactive
same,AC50,[4],50 µM (active)
same,outcome,[5],inactive
same,AC50,[6],6.71 µM (active)
same,outcome,[7],inactive
same,AC50,[8],23.6 µM (active)
same,outcome,[9],inactive
same,AC50,[10],9.92 µM (active)
same,outcome,[11],inactive
same,outcome,[12],inactive
same,outcome,[13],inactive
same,AC50,[14],50 µM (active)
same,outcome,[15],inactive
same,outcome,[16],inactive
same,outcome,[17],inactive
same,outcome,[18],inactive
Cc1cc(C)nc(Nc2ccccc2)n1,outcome,[1],inactive
same,AC50,[2],7.42 µM (active)
same,AC50,[3],6.27 µM (active)
same,outcome,[4],inactive
same,outcome,[5],inactive
same,outcome,[6],inactive
same,outcome,[7],inactive
same,AC50,[8],27 µM (active)
same,outcome,[9],inactive
same,outcome,[10],inactive
same,outcome,[11],inactive
same,AC50,[12],50 µM (active)
same,outcome,[13],inactive
same,outcome,[14],inactive
same,outcome,[15],inactive
same,outcome,[16],inactive
same,outcome,[17],inactive
same,outcome,[18],inactive
COCC(C)N(C(=O)CCl)c1c(C)csc1C (stereo not drawn),outcome,[1],inactive
same,AC50,[2],1.83 µM (active)
same,outcome,[3],inactive
same,outcome,[4],inactive
same,outcome,[5],inactive
same,outcome,[6],inactive
same,outcome,[7],inactive
same,outcome,[8],inactive
same,outcome,[9],inactive
same,outcome,[10],inactive
same,outcome,[11],inactive
same,outcome,[12],inactive
same,outcome,[13],inactive
same,outcome,[14],inactive
same,outcome,[15],inactive
same,outcome,[16],inactive
same,outcome,[17],inactive
same,outcome,[18],inactive
CCCCC(O)(Cn1cncn1)c1ccc(Cl)cc1Cl (stereo not drawn),outcome,[1],inactive
same,outcome,[2],inactive
same,outcome,[3],inactive
same,AC50,[4],19.5 µM (active)
same,outcome,[5],inactive
same,outcome,[6],inactive
same,outcome,[7],inactive
same,AC50,[8],33.3 µM (active)
same,outcome,[9],inactive
same,AC50,[10],50 µM (active)
same,outcome,[11],inactive
same,AC50,[12],50 µM (active)
same,outcome,[13],inactive
same,AC50,[14],12.6 µM (active)
same,outcome,[15],inactive
same,outcome,[16],inactive
same,outcome,[17],inactive
same,outcome,[18],inactive
C=C(C)CN(CC)c1c([N+](=O)[O-])cc(C(F)(F)F)cc1[N+](=O)[O-],outcome,[1],inactive
same,outcome,[2],inactive
same,outcome,[3],inactive
same,outcome,[4],inactive
same,AC50,[5],50 µM (active)
same,outcome,[6],inactive
same,outcome,[7],inactive
same,outcome,[8],inactive
same,outcome,[9],inactive
same,outcome,[10],inactive
same,outcome,[11],inactive
same,outcome,[12],inactive
same,outcome,[13],inactive
same,AC50,[14],31.2 µM (active)
same,outcome,[15],inactive
same,outcome,[16],inactive
same,outcome,[17],inactive
same,outcome,[18],inactive
